# Sampled rows, rich in hits. Any-hit rate of the full collection: about 1.5%.
# Mac1 fbg inh: CD11b/CD18-fibrinogen binding inhibition; P05107+P11215; 0.54% of 93,000 active; AID 1497; inhibition, % at 10 µM; K562 CD11b/CD18 adhesion to fibrinogen, ATPlite luminescence; Mn2+ added to activate the integrin;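 active = primary inhibition of 50% or more at 10 µM, then 40% or more on retest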
# Target sequence (P05107 whole entry, looked up, other chains not shown): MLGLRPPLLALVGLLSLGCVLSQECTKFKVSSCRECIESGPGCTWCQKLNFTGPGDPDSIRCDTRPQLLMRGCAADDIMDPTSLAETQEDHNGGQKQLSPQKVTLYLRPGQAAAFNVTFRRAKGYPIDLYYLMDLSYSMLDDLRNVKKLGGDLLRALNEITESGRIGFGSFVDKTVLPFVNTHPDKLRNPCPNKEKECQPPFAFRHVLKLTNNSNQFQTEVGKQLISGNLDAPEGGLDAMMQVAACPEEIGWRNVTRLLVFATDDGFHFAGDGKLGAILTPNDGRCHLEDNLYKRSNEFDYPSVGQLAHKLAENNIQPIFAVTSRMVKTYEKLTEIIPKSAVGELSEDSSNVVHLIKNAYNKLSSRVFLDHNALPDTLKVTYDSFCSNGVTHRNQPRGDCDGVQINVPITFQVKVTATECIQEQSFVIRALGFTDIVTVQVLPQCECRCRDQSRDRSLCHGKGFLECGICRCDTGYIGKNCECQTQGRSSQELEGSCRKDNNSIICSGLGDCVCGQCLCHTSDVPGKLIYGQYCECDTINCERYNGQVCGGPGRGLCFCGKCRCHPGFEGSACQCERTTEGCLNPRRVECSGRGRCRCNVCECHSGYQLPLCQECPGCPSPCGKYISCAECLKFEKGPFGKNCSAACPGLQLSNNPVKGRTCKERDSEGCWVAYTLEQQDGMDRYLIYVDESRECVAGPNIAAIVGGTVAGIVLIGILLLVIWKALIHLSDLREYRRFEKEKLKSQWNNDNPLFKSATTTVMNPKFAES
# CD11b adhes enh: enhancers of human CD11b/CD18 binding to fibrinogen. 0.07% of 93,000 active. P05107+P11215. AID 1499. K562 CD11b/CD18 adhesion to fibrinogen, ATPlite luminescence. activation, % at 10 µM;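 active = 10 µM primary screen giving 50% or more activity, confirmed by 40% or more on retest at that dose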
# GALR2 ag: agonists of human galanin receptor 2 (GALR2). O43603. GALR2-expressing cells, agonist activation read-out. activation, % (test concentration not listed). 0.48% of 140,000 active. AID 803; in the data active = activation above about 5%, passing the limit was not always enough
# GALR2 antag: antagonists of human galanin receptor 2 (GALR2). GALR2-expressing cells, antagonist mode. inhibition, % at 4 µM. 0.39% of 140,000 active;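 also: cells stimulated with galanin 1-16 at roughly its EC80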
# S1P2 blocker: S1P2 (human) receptor antagonism; O95136; cell-based S1P2 antagonist assay, inhibition at 5 uM; inhibition, % at 5 µM; 0.21% of 97,000 active; in the data active = inhibition above about 45%;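 also: CRE beta-lactamase reporter cells expressing human S1P2 stimulated with S1P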
# S1P2 ag: S1P2 (human) receptor agonism. 0.46% of 97,000 active. activation, % at 4.5 µM. AID 729. S1P2-expressing cell line, agonist reporter read-out; in the data active = activation above about 16%
# GALR2 blk conf: confirmation of human galanin receptor 2 (GALR2) antagonists; shares compounds with GALR2 antag; GALR2-expressing cells, antagonist mode, inhibition; inhibition, % at 4 µM; 60% of 480 active;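 also: cells stimulated with galanin at about its EC80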
# BLA inh counter: counter-screen for GALR2 antagonists: beta-lactamase reporter inhibitors | shares compounds with GALR2 antag | CHO NFAT-BLA reporter, beta-lactamase FRET, thapsigargin-stimulated | inhibition, % at 4.2 µM | 36% of 480 active | AID 867;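 active = inhibition above the mean inhibition across tested compounds plus 3 SD, cut at about 27% in these data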
# Numbers stand for hits; - = inactive; . = no result shown. Rule as the data show it, unless noted: active = inhibition above about 27%; inactive = the rest.
SMILES,Mac1 fbg inh,CD11b adhes enh,GALR2 ag,GALR2 antag,S1P2 blocker,S1P2 ag,GALR2 blk conf,BLA inh counter
CC(C)C(=O)Nc1ncc2c(n1)CC(c1cccs1)CC2=O (stereo unspecified),.,.,-,-,-,-,.,.
Cc1c(Cl)c([N+](=O)[O-])nn1CC(=O)N1CCCC1,.,.,-,-,.,.,.,.
COc1ccc(C2C=C(c3ccc(Cl)cc3)Nc3nc(NC(C)=O)nn32)cc1 (stereo unspecified),-,-,-,-,-,-,.,.
Cc1ccc(NC(=O)CC(O)(C(F)(F)F)C(F)(F)F)c(Br)c1,-,-,-,27.7,-,-,-,-
Cc1cc(C)cc(NS(=O)(=O)c2ccc3oc(=O)ccc3c2)c1,-,-,-,-,-,-,.,.
O=C(Nc1cccc(S(=O)(=O)N2CCCC2)c1)c1ccc2c(=O)n3c(nc2c1)CCCCC3,.,.,-,34.5,.,.,-,-
CCC(CC)C(=O)NCCCN1CCOCC1,.,.,-,-,.,.,.,.
Cc1cc(C(=O)Cn2ncc(Cl)c(Cl)c2=O)c(C)n1CC(F)(F)F,-,-,-,-,.,.,.,.
CCn1c2ccc(C)cc2c2nnc(NN)nc21,.,.,-,-,.,.,.,.
Cc1cc2oc(C(=O)N(Cc3ccccc3)C3CCS(=O)(=O)C3)cc(=O)c2cc1Cl (stereo unspecified),-,-,-,-,-,-,.,.
CCOC(=O)CN1C(=O)S/C(=C/C=C/c2ccc(N(C)C)cc2)C1=O,.,.,-,-,.,.,.,.
CCCCCOc1ccc(Br)cc1CSC(=N)N,104.6,-,-,33.3,.,.,37.7,76.9
Cc1ccc(C(=O)N/C(=C/c2ccco2)C(=O)NCCc2c[nH]c3ccccc23)cc1,.,.,-,-,.,.,.,.
CN(C(=O)Nc1ccccc1)C1CCS(=O)(=O)C1 (stereo unspecified),.,.,-,-,-,-,.,.
CC1(C)CC(=O)C=C(Nc2ccc(C(=O)O)cc2)C1,.,.,-,-,-,-,.,.
Cc1[nH]c2ccccc2c1/C=N/NC(=O)c1cc(-c2cccs2)[nH]n1,-,-,-,28.4,.,.,-,-
CCc1ccccc1NC(=O)CN(C)C(=O)Cn1ncc(Cl)c(Cl)c1=O,-,-,-,77.7,.,.,75.0,-
COc1ccc(C2=NOC(C(=O)Nc3ccc(C(C)=O)cc3)C2)cc1OC (stereo unspecified),.,.,-,-,-,-,.,.
O=C1C=C(NC2=CC3OC(c4ccccc4)OCC3OC2=O)CCC1 (stereo unspecified),.,.,-,69.6,.,.,84.1,73.8
COc1cccc(/C=N/NC(=O)c2cc(-c3cccn3C)n[nH]2)c1O,.,.,-,28.2,.,.,26.9,-
O=C1NC(=S)S/C1=C/c1ccc(N2CCOCC2)o1,.,.,-,-,.,.,.,.
O=C(CCCc1ccccc1)NCc1ccc(F)cc1,.,.,-,-,.,.,.,.
Cc1ccccc1-n1c(CSC(=N)N)nc2ccccc2c1=O,-,-,-,30.6,-,-,-,-
O=C(OCn1ncc(Cl)c(Cl)c1=O)c1ccc(C(F)(F)F)cc1,.,.,-,34.3,-,-,43.5,-
O=C(Nc1nc(-c2ccccc2)cs1)c1cccs1,-,-,-,-,-,-,.,.
SMILES,Mac1 fbg inh,CD11b adhes enh,GALR2 ag,GALR2 antag,S1P2 blocker,S1P2 ag,GALR2 blk conf,BLA inh counter
COC(=O)Cn1c(=NC(=O)c2sc3ccccc3c2Cl)sc2cc(S(N)(=O)=O)ccc21,.,.,-,-,.,.,.,.
O=C(Nc1ccccc1-c1nnc(SCc2ccccc2Cl)o1)c1ccccc1,-,-,-,-,-,-,.,.
Cc1c(Cl)cccc1NC(=O)CCC(=O)NNC(=O)c1ccco1,-,-,-,-,-,-,.,.
NC(=O)CSCc1nc2ccccc2s1,-,-,-,30.6,-,-,-,-
Cc1csc2cc(-c3cccc([N+](=O)[O-])c3)c(-c3cccc([N+](=O)[O-])c3)c[n+]12,.,.,-,-,.,.,.,.
O=C1Nc2ccccc2C12OCC(COc1ccc(Cl)cc1)O2 (stereo unspecified),-,-,-,-,-,-,.,.
O=C(Nc1nc(-c2ccccc2)ns1)c1cccs1,-,-,-,35.5,-,-,-,-
N#CC1=C(N)Nc2ncnn2C1c1ccccc1 (stereo unspecified),.,.,-,-,.,.,.,.
Cc1ccc(C(=O)OCn2ncc(Cl)c(Cl)c2=O)cc1,.,.,-,85.4,80.0,-,93.6,71.2
CC(=O)CSc1ccc(C(=O)O)cn1,.,.,-,-,.,.,.,.
Oc1c(Cl)cccc1C=Nc1cc(C(F)(F)F)ccc1N1CCCC1,-,-,-,31.9,-,-,-,-
CCOC(=O)c1ccc(NC(=O)Cn2ncc(Cl)c(Cl)c2=O)cc1,.,.,-,82.4,.,.,67.0,48.1
O=C(Oc1ccc2c3c(c(=O)oc2c1)CCCC3)c1cccs1,.,.,-,-,.,.,.,.
CC(/C=N/NC(=O)c1cc(-c2cccs2)[nH]n1)=C\c1ccccc1,-,-,-,-,.,.,.,.
CCN(CC)S(=O)(=O)c1ccc(C)c(NC(=O)COC(=O)c2ccc(C)c(S(=O)(=O)N3CCOCC3)c2)c1,-,-,-,-,-,-,.,.
COC(=O)c1cc(C(C)=O)n2ccccc12,-,-,-,-,-,-,.,.
CCN(CC)S(=O)(=O)c1ccc(Cl)c(NC(=O)COc2ccccc2[N+](=O)[O-])c1,.,.,-,-,.,.,.,.
N#CC1=C(N)Nc2nc3ccccc3n2C1c1ccc(Cl)cc1 (stereo unspecified),.,.,-,31.9,.,.,27.4,45.9
CCOC(=O)CSc1nc(C)cc(=O)[nH]1,-,-,-,32.1,-,-,-,-
CC(=O)Nc1nc2n(n1)C(c1ccc(F)cc1)C=C(c1ccccc1)N2 (stereo unspecified),-,-,-,30.9,56.0,-,28.0,45.5
O=C(/C=C/c1ccc(Cl)cc1)NC(=S)Nc1ccc(NC(=O)c2ccco2)cc1,-,-,-,46.4,.,.,53.0,-
C=CCN1C(=O)N/C(=C/c2ccc(N3CCOCC3)o2)C1=O,.,.,-,37.9,.,.,-,-
CS(=O)(=O)N(CC(=O)N1CCCC1)Cc1ccc(Cl)cc1,.,.,-,-,.,.,.,.
CCOC(=O)c1c(C)nc2sc(C(=O)Nc3ccc(C(C)=O)cc3)c(N)c2c1-c1ccc(OC)cc1,-,-,-,29.8,-,-,-,37.5
Cc1cc(/C=N/n2cnnc2)c(C)n1-c1ccc(OCc2ccc(Cl)cc2Cl)cc1,99.2,-,-,28.6,73.8,-,44.6,-
SMILES,Mac1 fbg inh,CD11b adhes enh,GALR2 ag,GALR2 antag,S1P2 blocker,S1P2 ag,GALR2 blk conf,BLA inh counter
COCCNC(=O)CCCn1c(=O)c2ccccc2n(CC(=O)NCCC2=CCCCC2)c1=O,-,-,-,-,-,-,.,.
CC(C)(C)c1ccc(/C=C2\SC(=O)N(CCNC(=O)c3cccc(S(=O)(=O)N4CCOCC4)c3)C2=O)cc1,.,.,-,-,.,.,.,.
O=C(CSC(=S)N1CCOCC1)Nc1nc(=O)c2ccccc2s1,.,.,-,-,.,.,.,.
Cc1ccccc1NC1=C/C(=N\S(=O)(=O)c2cccs2)c2ccccc2C1=O,-,-,-,62.7,-,-,44.0,59.1
O=C1N/C(=C/c2ccc(N3CCOCC3)o2)C(=O)N1c1ccccc1,.,.,-,54.7,.,.,-,-
Cc1ccc(-c2cc(C(=O)N(C)Cc3cnn(C)c3C)c3cc(Br)ccc3n2)cc1,-,-,-,28.1,.,.,-,-
COC(=O)Cc1c(C)c2ccc(OC(=O)c3ccco3)cc2oc1=O,-,-,-,-,-,-,.,.

# Screens as filed in PubChem BioAssay.
